Hit rate of the full screen: of about 68,000 compounds, about 2,700 (4%) showed an effect of 50% or more. This is one part of a sample in which strong results are shown more often than they occur.
test system: Plasmodium berghei; assay: Screen against P. berghei liver stage (PbLuc), transformed with Luciferase, at 2uM; type: functional, HepG2; details: tested at 2 uM

Structure (SMILES) | INHIBITION
COCCN1CCCC(c2cncc(Oc3ccccc3OC)n2)C1 (stereo unspecified) | 41.56%
CC(=O)NCCNC(=O)Nc1ccc(C)cc1OCc1ccccc1 | 3.22%
CCOC(=O)c1ccc(N2CCN(Cc3c(C)nn(C)c3Cl)CC2)nc1 | 55.7%
O=c1ccc2c(n1Cc1ccncc1)CCN(Cc1ccoc1)CC2 | 50.91%
O=C(CN1CCCC(c2ncc[nH]2)C1)NCC(F)(F)F (stereo unspecified) | 51.23%
CC(C)c1nccn1C1CCCN(C(=O)CCc2cscn2)C1 (stereo unspecified) | 21.39%
Cc1cccc(N2CCN(C(=O)NC(C)c3nncn3C)CC2)c1 (stereo unspecified) | 48.64%
CCN(CC)C(CNC(=O)c1c(C)noc1C(C)C)c1ccsc1 (stereo unspecified) | -25.61%
COC[C@@]12CCO[C@@H]1CCN(C(=O)Cc1ccc(C)cc1)C2 | 11.37%
CCCNC(=O)N1CCc2ccc(S(=O)(=O)N3CCN(C)CC3)cc2C1 | 30.62%
CCn1ccnc1CN1CCNCC1C (stereo unspecified) | -47.18%
COc1ccc(NC(=O)c2ccccc2NCc2ncnn2C)cc1 | -25.35%
O=C1[C@H]2CN(CC3CC3)C[C@H]2CN1Cc1cccc(F)c1 | 26.52%
COc1ccc(-c2nc(C#N)c(N(C)C)o2)cc1S(=O)(=O)N(C)C | -36.29%
Cc1c(O)cccc1C(=O)N1CCCC2(C1)C(=O)N(C)c1ccccc12 (stereo unspecified) | -91.67%
O=C(CN1CCOC(CNc2cccnn2)C1)NCc1cccs1 (stereo unspecified) | -48.41%
O=C(C1CCCN(C2CCOCC2)C1)N1Cc2ccccc2C1 (stereo unspecified) | -45.79%
Cc1noc(CNC2CCCN(Cc3noc(C4CC4)n3)C2)n1 (stereo unspecified) | 10.53%
O=C(c1ccc(S(=O)(=O)N2CCNCC2)cc1)N1CCCC(O)C1 (stereo unspecified) | 57.4%
Cc1ccsc1C(O)CNC(=O)Cc1ccc(S(=O)(=O)C(C)C)cc1 (stereo unspecified) | 16.03%
Cc1cnn(CC2CN(Cc3cccc(C(=O)N(C)C)c3)CCO2)c1 (stereo unspecified) | 18.46%
CC(C)(C)S(=O)(=O)CCNC(=O)NCCCc1cccc(F)c1 | 26.02%

Structure (SMILES) | INHIBITION
O=C1COC2(CCN(S(=O)(=O)C3CC3)CC2)CN1c1cccnc1 | 10.37%
c1cncc(-c2ccc3c(c2)C2(CC3)CCN(c3nncs3)CC2)c1 | 12.3%
Cc1ccc(CN2CCOCC2)cc1NC(=O)c1ccsc1 | 34.25%
Cc1cccc(OCCNC(=O)C(C)S(=O)(=O)c2ccccn2)c1 (stereo unspecified) | -27.59%
CCOc1ncccc1C(=O)N1CCCC(n2nc(C)nc2C)C1 (stereo unspecified) | 20.44%
CC(C)c1ccc(CN2CCC3(CCCN(c4nncs4)C3)C2)cc1 (stereo unspecified) | 5.52%
COc1ccccc1C(=O)N(C)Cc1nnc2ccccn12 | 40.82%
Cc1cc(N2CCc3c(ncn3C3CC3)C2)nc(N)n1 | -25.22%
CCCOc1cc(C)ccc1NC(=O)NCCC(=O)N(C)C | -36.17%
Cc1ccc(CN2CCCC3(CCN(Cc4ccoc4)CC3)C2)cc1 | 78.88%
C=C(C)CN(Cc1cccc(O)c1)C1CCC(O)CC1 (stereo unspecified) | 6.55%
Cc1cc(C)n(C2CN(CCc3ccccn3)C2)n1 | -7.32%
FC(F)C(F)(F)COCc1ncnn1-c1ccc2c(c1)OCO2 | 57.34%
CCc1cc(CNC(=O)N2Cc3ccccc3N(C)CC2C)[nH]n1 (stereo unspecified) | -19.7%
CCc1nc(CN(C)C2CCN(Cc3nc(C4CC4)no3)C2)no1 (stereo unspecified) | -45.03%
COc1c(C)cnc(CNC(=O)CCOCc2ccccc2)c1C | 65.76%
CCc1nn(C)c(Cl)c1CN1CCN(c2ccc(C(N)=O)cn2)CC1 | 33.16%
CC(C)OC(=O)CNC(=O)Nc1ccc(-c2nc(C(C)C)no2)cc1 | -13.72%
COCCN1CCCC1Cn1nc(C)cc1C (stereo unspecified) | 17.98%
CC(C)=CCN1CCN(Cc2nccn2C)[C@H]2CS(=O)(=O)C[C@H]21 | 8.26%
Cc1cnn(CC2CCCN2Cc2nnc(C(C)C)o2)c1 (stereo unspecified) | -12.82%
COCCNc1c(-c2ccc(C)cc2)c(=O)c1=O | -21.29%

Structure (SMILES) | INHIBITION
Cc1ccc2cc(C3(O)CCN(C(=O)CN4CCCC4)CC3)ccc2n1 | 8.65%
CCOc1cccc2c1OCC(=O)N(c1ccc3c(c1)OCCO3)C2 | 67.29%
CCC(CC)CN1C[C@@H]2OCCN(Cc3cnn(C)c3)[C@@H]2C1 | 56.78%
CCn1c(SCC(N)=O)nnc1C(C)NC(=O)c1ccc(Cl)cc1 (stereo unspecified) | 11.4%
COCCN1CCC2(CC1)CC(N1CCOCC1)c1ccc(C)cc12 (stereo unspecified) | 17.47%
O=C(CN(C1=NCCCCC1)c1ccc(Cl)cc1)c1ccccc1 | -65.06%
O=C(CC1CC1)N[C@@H]1CN(Cc2ccoc2)C[C@@H]2CCCO[C@@H]21 | 35.89%
CCC1=NC(SCC(=O)c2ccc(Cl)cc2)c2cc(CC)sc2N1 (stereo unspecified) | -77.67%
COc1ccc(CN2CCOC(CCc3ccnc(N)c3)C2)cc1 (stereo unspecified) | -152.49%
COCc1nc2cc(NCc3ncc[nH]3)ccc2o1 | 12.94%
COC(=O)C1CCCN1CC(=O)NCc1ccc(OCC(N)=O)cc1 (stereo unspecified) | -6.33%
COc1cc(CCC(=O)NC(C)C(=O)O)ccc1OCC(F)(F)F (stereo unspecified) | -16.42%
Cc1noc(C)c1CN1CCOC2(CCCN(c3nncs3)C2)C1 (stereo unspecified) | 31.96%
CC(NC(=O)Cn1ccc(=O)n(C)c1=O)c1cc(F)ccc1F (stereo unspecified) | 16.25%
CCc1nc(CN2CCN(C(=O)c3csnn3)CC2)cs1 | 32.64%
CCc1noc(C(C)Sc2nnc(C3CC3)n2CC(N)=O)n1 (stereo unspecified) | 35.26%
Cc1cc(C)nc(N2CCC(CNC(=O)c3ccccn3)CC2)n1 | 27.39%
COC(=O)C(CNC(=O)Nc1nncs1)Cc1cccc(C)c1 (stereo unspecified) | 12.17%
Cc1ccsc1-c1nccn1CCN(C)S(C)(=O)=O | 4.48%
COc1cc2c(cc1CN1CCc3sccc3C1C)OCCO2 (stereo unspecified) | 18.06%
O=C(CC1CCCC1)N1CCC(c2nnc(-c3ccccn3)o2)CC1 | 9.09%
COc1ccc(C[C@@H]2CC[C@H](CN(C)C3CCN(C)CC3)O2)cc1 | 68.08%

Structure (SMILES) | INHIBITION
CSc1nccc(N2CCC(NCc3ccc4nsnc4c3)CC2)n1 | -60.25%
CCCN1CCCC1Cn1nc(C)cc1C (stereo unspecified) | 60.23%
CN(C)c1cc(CNC(=O)c2cnccn2)ccn1 | -14.75%
Cc1ccc(F)cc1NC(=O)NCC(C)N1CCOCC1 (stereo unspecified) | -0.54%
Cc1cccc(CN2CCC3(CC2)NC(=O)C[C@H]3c2cnn(C)c2)n1 | 14.65%
CCn1cnnc1CNC(=O)N1CCN(c2cccs2)CC1 | 54.85%
CCN1CCN(C(=O)c2[nH]c3ccccc3c2Cl)[C@H]2CS(=O)(=O)C[C@H]21 | 25.65%
COCCN(C(=O)c1nc(-c2ccco2)sc1C)C1CC1 | -7.16%
CN(CC(=O)N1CCC(Oc2ccc(C(F)(F)F)cn2)CC1)S(C)(=O)=O | 17.26%
Cc1ccc(CN2CCC(NC(=O)c3scnc3C)CC2)cc1 | -21.72%
Cc1cc(C)cc(OCC(=O)N2CCC2)c1 | 16.8%
N#CCCN(c1ccccc1)S(=O)(=O)CC1CCCCO1 (stereo unspecified) | 16.87%
CS(=O)(=O)c1ccccc1NCc1ccc(Cn2ccnc2)cc1 | 6.78%
CN(CCCNC(=O)c1ccccc1OCC(N)=O)CC(F)(F)F | 51.96%
CN(C)C[C@@H]1OC[C@H]2CN(Cc3ccoc3)CC[C@H]21 | 0.13%
CN(Cc1cccs1)C(=O)c1ccc(=O)n(C)c1 | 7.67%
Cc1nc(CN2C(=O)COC3(CCN(CC4CC4)CC3)C2C)cs1 (stereo unspecified) | 35.26%
Cc1nc(CN2CCCC2c2noc(C3CC3)n2)nc2ccccc12 (stereo unspecified) | 22.29%
COc1ccc(CC(=O)N2Cc3nccn3CC(CN(C)C)C2)cc1 (stereo unspecified) | 35.26%
Cc1nc(C)n(CC2CCCN2CC(=O)NCCC2=CCCCC2)n1 (stereo unspecified) | 24.17%
CCC(O)CNc1nccc(-c2ccc(C)nc2C)n1 (stereo unspecified) | -23.27%
NC(=O)N1CC(OCc2cccc3ccccc23)C1 | 5.98%

Structure (SMILES) | INHIBITION
N#Cc1ccccc1N1CCCN(C(=O)CCc2nccs2)CC1 | 63.95%
COc1cc(N2CCC3(CC2)OCC(=O)NC3C)ncn1 (stereo unspecified) | -7.03%
CCOCCn1c(=O)[nH]c2cc(C(=O)N(C)Cc3nc(C)c[nH]3)ccc21 | 11.64%
CCN(C)C(=O)[C@H]1C[C@@](CC(C)C)(C(=O)OC)N(C)[C@H]1c1cccnc1 | 59.03%
Cc1ccc(CN2CC[C@@H](O)[C@@H]2Cc2ccccc2)o1 | 14.65%
Cc1cccc(CN2CC[C@@H]3[C@@H]2CCN3C(=O)c2cc(C)on2)n1 | 26.01%
O=C(c1ccoc1)N1CCc2ncnc(NCc3ccccn3)c2CC1 | 1.01%
O=S(=O)(NCC1(c2cccs2)CCCC1)c1cccnc1 | 58.53%
CCNC(=O)[C@@H]1CCCN1C1(C(=O)NC)CCC1 | 10.65%
Cc1nn(C)cc1C(=O)N1CCCN(C2Cc3ccccc3C2)CC1 | 19.12%
CCN1CCN(c2ccc(CNC(=O)c3ccc(Cl)o3)cn2)CC1 | 66.93%
CN1CCN(S(=O)(=O)c2ccc(C(=O)N3CC[C@@H](O)C3)cc2)CC1=O | -27.61%
O=C(CC1=CSC2=NCCN12)N1CCCC(CCc2cccc(F)c2)C1 (stereo unspecified) | -33.45%
COCCN1CCC(CNC(=O)C2(c3ccc(F)cc3)CCC2)CC1 | 66.2%
COCCN1CCC(CNC(=O)C2(c3cccc(C)c3)CC2)CC1 | 3.9%
COc1cccc(N2CCN(C(=O)C(C)Oc3ccccc3)CC2=O)c1 (stereo unspecified) | 24.28%
O=C1NCC2(CCN(C(=O)c3ccc4c(c3)CCCO4)CC2)O1 | 50.59%
CCCNc1ncc(CN2CCC3(CC2)CNC(=O)C3)cn1 | 29.94%
